Sampled rows, rich in hits. Any-hit rate of the full collection: about 3.3%.
sPLA2-III inh: human group III sPLA2 inhibitors, primary screen, biochemical, QFRET, BODIPY PC-A2 liposome substrate; QFRET BODIPY PC-A2 liposome hydrolysis, fluorescence; inhibition, % at 12.2 µM; 370,000 compounds, 0.56% hits;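 active = inhibition above mean plus 3 SD of compounds lying within the high and low control bounds, cut at about 19% in these data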;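 note: 0% = median of test compound wells and 100% = no enzyme DMSO wells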
Target sequence (Q9NZ20 whole entry, looked up): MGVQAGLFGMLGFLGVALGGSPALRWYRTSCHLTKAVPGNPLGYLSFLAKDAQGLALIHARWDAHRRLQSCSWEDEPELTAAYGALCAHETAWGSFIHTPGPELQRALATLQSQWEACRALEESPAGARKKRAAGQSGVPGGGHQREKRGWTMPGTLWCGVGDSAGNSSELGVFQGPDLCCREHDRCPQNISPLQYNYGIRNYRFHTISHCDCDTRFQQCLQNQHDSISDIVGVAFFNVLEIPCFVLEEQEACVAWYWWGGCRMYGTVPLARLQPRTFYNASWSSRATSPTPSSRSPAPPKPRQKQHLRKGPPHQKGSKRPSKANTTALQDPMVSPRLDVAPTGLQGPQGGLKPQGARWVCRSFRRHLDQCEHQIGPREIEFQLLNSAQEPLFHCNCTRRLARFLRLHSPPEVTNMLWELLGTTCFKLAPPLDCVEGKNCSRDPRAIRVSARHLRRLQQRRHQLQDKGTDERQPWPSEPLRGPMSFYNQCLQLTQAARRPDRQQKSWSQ
GRIN3A LBD mod: binders of NR3A ligand-binding domain, primary screen, biophysical, differential scanning fluorimetry, uHTS. Glutamate receptor ionotropic, NMDA 3A (GRIN3A) ligand-binding domain. NR3A LBD differential scanning fluorimetry, Tm shift; 0% = protein alone, 100% = glycine-bound protein. Tm shift relative to glycine control, % at 25 µM. 340,000 compounds, 2.5% hits;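 active = melting temperature shift of at least 10% of the positive control shift, at one fixed dose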
UBC13 inh: UBC13 polyubiquitin chain formation inhibitors, primary screen, biochemical, TR-FRET, uHTS; inhibition, % at 20 µM; 330,000 compounds, 0.47% hits; AID 485273, 2010; in the data active = inhibition above about 45%, passing the limit was not always enough; inconclusive = no clear call, values can overlap the other calls
UBC9 SUMO inh: inhibitors of in vitro SUMOylation cascade, primary screen, biochemical, HTRF, uHTS. SUMO-conjugating enzyme UBC9 (Homo sapiens), P63279. HTRF SUMOylation assay, SAE1/SAE2 + UBC9. inhibition, % at 35 µM. 290,000 compounds, 0.36% hits; in the data active = inhibition above about 50%, passing the limit was not always enough; inconclusive = no clear call, values can overlap the other calls
Numbers without * were called inactive; ? = inconclusive; nt = not tested or not shown.

SMILES | sPLA2-III inh | GRIN3A LBD mod | UBC13 inh | UBC9 SUMO inh
Cc1ccccc1Cn1cc(CN2[C@H](C)COc3cc(Br)ccc3S2(=O)=O)nn1 | -10 | nt | nt | nt
Cc1ccccc1NC(=O)Nc1ccc2c(c1)C(=O)N(C)[C@H]1CC[C@H](CC(=O)NCC3CC3)O[C@@H]1CO2 | -22 | nt | nt | nt
COc1ccc(NC(=O)c2cn(-c3ccccc3)nc2-c2ccncc2)cc1 | -3 | -3 | 8 | -8
N#C/C(=C/c1ccc(Br)s1)C(=O)NCCc1c[nH]c2ccccc12 | -29 | 23* | -5 | -21
CC1CCCC(C)N1CCCNC(=O)c1cc2c(s1)-c1ccccc1OC2 (configuration not stated) | 2 | 0 | 34 | 33
Cc1ccc(S(=O)(=O)c2c(N)n(NC(=O)c3ccccc3C)c3nc4ccccc4nc23)cc1 | -44 | 11* | -5 | 14
CCSc1nsc(NC(=O)Nc2cccc(OC)c2)n1 | -16 | 16* | 9 | -1
CCCCCCN1CCS(=O)(=O)N(Cc2ccc(F)cc2)C(C(=O)OC)C1 (configuration not stated) | 11 | nt | nt | nt
CCc1cc(-c2[nH]ncc2-c2ccc3c(c2)OCO3)c(O)cc1O | -40 | 24* | 23 | -24
COc1ccc(NC(=O)c2cnc(SCC(=O)NCCc3ccccc3)n(C)c2=O)cc1 | 8 | 0 | 41 | nt
COc1cccc(Nc2nn3c(=O)c4ccccc4nc3s2)c1 | nt | 23* | 4 | nt
COc1ccccc1NC(=S)NC(=O)c1ccc(-c2ccc(Cl)cc2)o1 | 1 | -9 | -12 | 4
CN1CCCC1CCSc1ncccc1-c1nc2ccccc2[nH]1 (configuration not stated) | 1 | nt | nt | nt
Nn1c(SCC(=O)Nc2ccc(Br)cn2)nnc1-c1n[nH]c2c1CCC2 | 5 | nt | nt | nt
CCOC(=O)CC[C@@H]1CC[C@]2(CCCN(Cc3ccc(OC)cc3)C2)O1 | 7 | nt | nt | nt
COc1ccc(S(=O)(=O)Nc2ccccc2C(=O)Nc2nc(-c3ccc(F)cc3)cs2)cc1OC | -92 | 26* | -3 | 42
O=C(Nc1cc(Cl)ccc1O)c1cc2n(n1)C(C(F)(F)F)CC(c1ccc3c(c1)OCO3)N2 (configuration not stated) | -28 | 23* | -17 | -20
CS(=O)(=O)c1ccc(C(=O)Nc2ccc(-c3nc4ccccc4[nH]3)cc2)cc1 | -1 | 32* | -8 | 24
CCOC(=O)c1c(Nc2ccc(Cl)cc2)sc(/C=C2\C=Nc3ccccc32)c1O | -2 | -4 | -36 | 19
O=C(NC(=S)Nc1cc(Cl)ccc1O)c1cccc(Br)c1 | 2 | 18* | -5 | -3
O=C(N/N=C/c1cn(-c2ccccc2)nc1-c1cc2ccccc2o1)c1c[nH]c2ccccc12 | -6 | 20* | -8 | -4
CC(=O)Nc1ccc(S(=O)(=O)Nc2nc3ccccc3nc2-n2ccc(=NC(=O)c3ccccc3)cc2)cc1 | 1 | 25* | -17 | 15
CCOc1ccc(-n2c(COc3ccccc3)nnc2SCc2nc3ccccc3[nH]2)cc1 | -21 | nt | nt | nt
O=C1C=C(NCCN2CCOCC2)C(=O)c2cnccc21 | nt | nt | nt | 84*
COc1cc(/C=N/NC(=O)CC2(C)OCCO2)cc(Br)c1O | -4 | 37* | 2 | -3
SMILES | sPLA2-III inh | GRIN3A LBD mod | UBC13 inh | UBC9 SUMO inh
Nc1nonc1-n1nnc(C(=O)N/N=C/c2cccc(Cl)c2)c1CSc1ccc(Cl)cc1 | 0 | 33* | 0 | -5
CSc1cccc(NC(=S)Nc2ccc(F)cc2)c1 | 8 | 14* | -4 | 1
Cc1cc(C(=O)N/N=C/c2ccc3ccccc3c2)n[nH]1 | 2 | -5 | -5 | 0
CCc1ccc(CN(C)CC(=O)Nc2ccccc2[N+](=O)[O-])cc1 | -5 | 19* | ? | -10
Cc1nc2ccc(NC(=O)c3ccco3)cc2s1 | 1 | 16* | -13 | -4
Cc1cc(NC(=O)Nc2cccc(C(F)(F)F)c2)no1 | -14 | 589* | 8 | -4
COc1cccc(NC(=O)C2CCCN2C(=O)Nc2ccc(Cl)cc2)c1 (configuration not stated) | 3 | nt | nt | nt
CC(C)=CCC/C(C)=C/CNCC(=O)N1c2ccccc2[C@]2(c3ccccc3)C[C@@H]3C(=O)N(C/C=C(\C)CCC=C(C)C)CC(=O)N3[C@H]12 | -7 | nt | nt | nt
Cc1ccccc1NC(=O)CSc1nnc(-c2ccco2)c(-c2ccco2)n1 | nt | -20 | -6 | 65*
CC(=O)Nc1ccc(NC(=O)Nc2cccc(Cl)c2)cc1 | 6 | 34* | 10 | 17
c1ccc(-c2sc3ccccc3c2-c2ccc(OCCN3CCCC3)cc2)cc1 | 3 | -5 | 82* | nt
COC(=O)[C@]12C[C@H](CC(=O)N3CCN(C(=O)C4CC4)CC3)C(=O)N(Cc3ccco3)C1=C[C@H](C(C)(C)C)O[C@@H]2C | 17 | nt | nt | nt
Cc1ccccc1-c1nc2cc(N)ccc2o1 | 0 | 2 | 16 | 65*
COC(=O)[C@]12C[C@H](CC(=O)N3CCN(C(=O)c4ccco4)CC3)C(=O)N(CCc3ccc(OC)c(OC)c3)C1=C[C@H](COCc1ccccc1)O[C@@H]2C | -6 | nt | nt | nt
Fc1ccc(F)c(Cn2ccc3ccc(-c4ccc5ccn(Cc6cc(F)ccc6F)c5c4)cc32)c1 | 1 | nt | nt | nt
O=C(Nc1ccc(O)cc1)c1ccc2c(c1)C(=O)N(Cc1ccccc1)C2=O | -10 | -2 | 4 | 14
C[C@H]1[C@@H](OC(=O)Nc2ccc(Cl)cc2)CC[C@@]23CCCN2C(=O)CCC[C@@H]13 | -9 | nt | nt | nt
O=C(O)c1cccc(-c2ccc(/C=c3/sc4nc5ccccc5n4c3=O)o2)c1 | -2 | 4 | -32 | 84*
O=C(/C=C/c1ccco1)Nc1ccc2c(c1)OCO2 | 3 | -1 | -21 | 4
COc1ccccc1C1CC(c2c(-c3ccccc3)c3cc(Cl)ccc3[nH]c2=O)=NN1S(C)(=O)=O (configuration not stated) | -11 | 25* | 17 | -1
O=S1(=O)c2ccc(N3CCSCC3)cc2Oc2ccccc2CN1Cc1cn(Cc2cccc(F)c2)nn1 | -6 | nt | nt | nt
COc1ccc(OC)c(NC(=O)c2cc3n(n2)C(C(F)(F)F)CC(c2ccc4c(c2)OCO4)N3)c1 (configuration not stated) | -2 | -3 | -5 | 11
CC(C(=O)Nc1ccc(C(=O)O)c(O)c1)N1C(=O)/C(=C\c2ccco2)SC1=S (configuration not stated) | nt | 6 | -14 | 57*
N#CC1C(=O)c2ccccc2C1c1ccccc1 (configuration not stated) | 1 | 20* | nt | nt
C=CCN1C(=O)[C@H](CC(=O)N2CCCC2)[C@@]2(C(=O)OCC)CCCC=C12 | 3 | nt | nt | nt

Assay outcomes from PubChem BioAssay.
